VP16 counter: counter-screen for ROR gamma inhibitors: Gal4-VP16 reporter; Drosophila S2 Gal4-VP16 UAS-luciferase, luminescence, 20 h; AID 2546; Potency, µM (series often up to 53.6 µM), hits mostly inhibitors; hit rate 3.5% among 310,000;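 also: Gal4-VP16 expression switched on by copper sulfate through the metallothionein promoter; nearly all actives have a fitted effect of over 50% in size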
PINK1 expr mod: modulators of PINK1 expression | PINK1 immunofluorescence, high-content cytometry, 24 h | Potency, µM (doses to about 76.6 µM), usual class: activators | hit rate 0.2% among 410,000 | AID 624263; active = well fitted activation curve with a large enough effect; inconclusive = small, poorly fitted or top-dose-only effect; cell line not stated here; also: nearly all actives have a fitted effect of over 65% in size
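Stable cell line, 250 cells/well, 12 h attachment; compounds pinned at 5 concentrations, 24 h; CCCP control. Fixed with nuclear dye, primary antibodies 12 h at 10 degrees C, secondary plus cell stain; laser-scanning cytometer read.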
Sfp PPTase inh: blocks B. subtilis Sfp PPTase activity | Potency, µM, usual class: inhibitors | hit rate 3.5% among 310,000 | Biochemical Sfp PPTase activity, qHTS | AID 1490 | Q9F4F7;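 also: the enzyme is Sfp with the accession as filed and its product quenches rhodamine fluorescence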
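Compounds were incubated with enzyme (final 15 nM) for 15 min at room temperature before substrate addition started the reaction. Fluorescence at 525 nm excitation, 598 nm emission was recorded immediately and after 30 minutes.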
Epigenetic reg: epigenetic control regulation, reporter derepression. murine LDR cells, GFP reporter derepression, 30 h. Potency, µM (highest dose often 53.9 µM), most hits filed as activators. hit rate 0.2% among 280,000; also: nearly all actives have a fitted effect of over 60% in size
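Murine LDR cells carrying a silenced, genomically integrated CMV-driven GFP reporter were exposed to compound for 30 hours at 37 C. After PBS washes, GFP-positive cells (20–120 um objects) were counted by laser-scanning microplate cytometry.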
RORgamma inh: blocks mouse ROR gamma transcriptional activity; hit rate 5.4% among 310,000; Drosophila S2 Gal4-RORgamma UAS-luciferase reporter, 20 h; Potency, µM (top dose mostly 53.6 µM), hits mostly inhibitors; AID 2551; also: nearly all actives have a fitted effect of over 60% in size
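In this cell-based reporter format, copper sulfate (700 uM final) drives Gal4–ROR gamma fusion expression from a metallothionein promoter in Drosophila Schneider cells; compounds preincubated 1 hr, reporter read after 20 hr at ambient temperature.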
ClpP mod: qHTS Assay for Activators of ClpP; ATP-dependent Clp protease proteolytic subunit (Bacillus subtilis (strain 168)), P80244; purified B. subtilis ClpP, FRET peptide cleavage, 20 min; Potency, µM (top dose mostly 57.5 µM); hit rate 1.9% among 340,000; AID 651965, 2013; active = well fitted falling curve with a large enough effect; inconclusive = small, poorly fitted or top-dose-only effect; inactive = no such curve, though single readings can be large or run the other way; also: the source files actives as falling curves though it sought activators and does not explain the sign; nearly all actives have a fitted effect of over 65% in size
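Purified B. subtilis ClpP, 10 microg/mL final in Tris/HCl pH8 with KCl, BSA, glycerol and Tween-20, cleaved an Abz/nitrotyrosine-quenched decapeptide. Fluorescence (ex 320, em 430) was read at 0 and 20 min at room temperature. Delta was normalized to 5.8 microM ADEP and DMSO/no-enzyme controls.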
Sfp PPTase conf: Sfp phosphopantetheinyl transferase inhibition, confirmation; Potency, µM (series often up to 114 µM), hits mostly inhibitors; hit rate 79% among 380; Sfp PPTase enzymatic assay, qHTS titration; shares compounds with Sfp PPTase inh
Sfp PPTase gel: Inhibits Bacillus subtilis Sfp phosphopantetheinyl transferase; purified Sfp, gel-based phosphopantetheinylation read-out; hit rate 20% among 210; shares compounds with Sfp PPTase inh; Potency, µM, hits mostly inhibitors;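 active = potency below 100 µM; inconclusive = dose-dependent response but potency above 100 µM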;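 also: potency is an IC50 for inhibitors of Sfp transfer activity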
C127i cell count: counter-screen for epigenetic modulators: effect in parental c127i cells; Potency, µM, hits mostly activators; AID 493065; shares compounds with Epigenetic reg; hit rate 20% among 60; mouse c127i parental cells, fluorescent cell count, 30 h
HCC4017 tox: HCC4017 cytotoxicity of epigenetic modulator hits; shares compounds with Epigenetic reg; HCC4017 NSCLC viability, CellTiter-Glo ATP luminescence, 72 h; Potency, µM (titrated, usually from 46.1 µM), most hits filed as cytotoxic; hit rate 30% among 45
H358 viab: reduces H358 lung cancer cell viability among epigenetic modulators | shares compounds with Epigenetic reg | H358 NSCLC viability, ATP luminescence, 72 h | Potency, µM (top dose mostly 46.1 µM), usual class: cytotoxic | hit rate 30% among 45 | AID 493074
Hits are given with their value; n = inactive; u = inconclusive; x = no result given; ! = not active in a repeat; [ ] = another dose, or the depositor's remark. Only some compounds are listed: those with a hit (about 8.1% of all), similar ones and a draw of the others. Unless noted, calls follow the shape of the dose curve; as a rule, active = well fitted curve in the direction sought with a large enough effect; inconclusive = small, poorly fitted or top-dose-only effect, or another doubt; inactive = no such curve, though single readings can be large; an effect the other way counts as inactive or inconclusive.

SMILES	VP16 counter	PINK1 expr mod	Sfp PPTase inh	Epigenetic reg	RORgamma inh	ClpP mod	Sfp PPTase conf	others
CSc1nsc(/C=C/Nc2cccc(Cl)c2)c1C#N	n	n	n	7.08µM	n	n	x	C127i cell count=10µM;HCC4017 tox=n;H358 viab=n
O=C(N/N=C/c1ccc(OC(=O)c2ccc(Br)cc2)cc1)c1ccncc1	n	n	n	x	n	x	x
CCOc1ccc(OCC)c(NC(=O)CN2CCN(c3cc(C)ccc3C)CC2)c1	n	n	5.62µM	n	u	n	n	Sfp PPTase gel=n
COc1ccc(S(=O)(=O)N2CCC(c3nnnn3-c3ccccc3)CC2)cc1OC	x	n	x	n	x	n	x
COc1ccccc1-n1cc(CN2CCC3(CCC(CNC(=O)c4ccccc4)O3)CC2)cn1 (stereo not drawn)	x	n	x	x	x	x	x
COc1cc(OC)c(NC(=O)C2CCN(S(=O)(=O)c3ccc4c(c3)oc(=O)n4C)CC2)cc1Cl	x	n	x	n	x	n	x
O=C(NCc1ccco1)c1csc2c1CCCCC2	n	n	n	n	n	n	u	Sfp PPTase gel=n
COC(=O)c1c(N2C(=O)CC(Sc3ccccc3C(=O)O)C2=O)sc2c1CCCC2 (stereo not drawn)	n	n	1.58µM	n	n	x	33.2µM
Cc1nn(-c2ccccc2)c(N)c1N=Nc1ccccc1	n	n	n	n	n	n	x
CCOC(=O)Nc1ccc2c(c1)OCO2	n	n	n	n	n	n	x
S=C(Nc1ccccc1)c1ccccn1	2µM	n	44.7µM!	5.62µM	0.631µM	n	x	C127i cell count=22.4µM;HCC4017 tox=n;H358 viab=n
COC(=O)CN1C(=O)C(C)(C)c2cc(S(=O)(=O)NCc3ccc(Cl)cc3)ccc21	x	n	x	n	x	n	x
Cc1cc(NC(=O)c2noc3c2CCc2ccccc2-3)no1	n	n	n	n	n	n	x
CCCC(=O)N1CCN(c2ccc(NC(=O)c3ccc([N+](=O)[O-])o3)cc2Cl)CC1	u	n	n	u	20µM	x	x	C127i cell count=n;HCC4017 tox=1.77µM;H358 viab=2.5µM
CC(=O)c1cccc(NC(=O)Nc2cccs2)c1	u	n	u	n	u	n	x
COc1ccc(C)cc1S(=O)(=O)N1CCN(c2cccc(Cl)c2)CC1	x	n	x	n	x	n	x
CC(C)C(=O)N1CCN(c2ccc(NC(=O)c3ccc([N+](=O)[O-])o3)cc2Cl)CC1	n[10 µM]	n	n	u	u	x	x	C127i cell count=u
OCc1ccc(-c2nn(Cc3ccccc3)c3ccccc23)o1	x	n	4.47µM	u	x	n	14.8µM
CCOc1cc(CNc2ccc(N(C)C)cc2)cc(Br)c1OCC(=O)NC(C)(C)C	n	n	3.55µM	n	10µM	n	u	Sfp PPTase gel=u
CC1(C(=O)CSc2nc3ccccc3[nH]2)CCC(=O)O1 (stereo not drawn)	n	n	n	n	n	n	x
CC(C)C(c1nnnn1Cc1ccc(F)cc1)N1CCN(c2ccc(O)cc2)CC1 (stereo not drawn)	n	n	15.8µM	n	n	x	46.9µM
Nc1nnc2c(n1)CCCC2	n	n	44.7µM	n	n	n	52.7µM	Sfp PPTase gel=6.17µM
Cc1cc(NC(=O)CN2CCN(C/C=C/c3ccccc3)CC2)c([N+](=O)[O-])cc1C	n	n	n	n	n	n	x
CC(C)Oc1ccc(C(=O)Nc2nnc(C3=COCCO3)o2)cc1	x	n	x	x	x	n	x
COC(=O)c1ccc(-c2noc(CN(C)CCC3CCCCO3)n2)cc1 (stereo not drawn)	5.62µM	n	0.708µM	n	5.62µM	x	n	Sfp PPTase gel=n
SMILES	VP16 counter	PINK1 expr mod	Sfp PPTase inh	Epigenetic reg	RORgamma inh	ClpP mod	Sfp PPTase conf	others
O=C(Nc1cccc(Cl)c1Cl)c1cc(S(=O)(=O)N2CCCc3ccccc32)ccc1F	x	n	x	n	x	n	x
C(=C\c1ccnc2ccccc12)/c1ccccc1	x	n	x	x	x	u	x
Cc1ccc(-c2cc(C(=O)N3CCN(c4ncccn4)CC3)c3cc(Br)ccc3n2)o1	u	n	7.94µM	n	n	x	4.69µM
Nc1c(S(=O)(=O)c2ccccc2)c2nc3ccccc3nc2n1C1CC1	n	n	n	n	n	x	x
Oc1ccc(Br)cc1C=Nc1ccc2c3c(cccc13)CC2	n	n	n	3.55µM	u	31.6µM	x	C127i cell count=n;HCC4017 tox=n;H358 viab=u
CCOc1ccc2[nH]c(=O)c(C(c3nnnn3Cc3ccco3)N3CCC(C)CC3)cc2c1 (stereo not drawn)	n[0.365 µM]	n	3.55µM	n	n	u	8.35µM
CCOC(=O)Nc1ccc(NCc2ccc(F)cc2)nc1N	n	n	35.5µM	n	n	n	14.8µM
CN=c1nc(-c2ccccc2)n(-c2ccccc2)s1	x	n	x	n	x	n	0.835µM
Cc1ccnc(NC(=S)N2CCN(c3cccc(C(F)(F)F)c3)CC2)c1	0.562µM	n	2.51µM	x	0.316µM	x	14.8µM
CCN(CC)c1ccc(NC(=O)COC(=O)CSc2ccc(Br)cc2C)cc1	n	n	3.55µM	n	n	n	u	Sfp PPTase gel=u
Cc1cc(C(=O)NCc2ccccc2C)c2c(C)nn(-c3cccc(F)c3)c2n1	x	n	x	n	x	n	x
CN(C(=O)CSc1nc2cc(Cl)ccc2c(=O)n1Cc1ccco1)C1CCS(=O)(=O)C1 (stereo not drawn)	n	n	n	n	n	x	x
C/C=C/c1ccc(OCCCCn2cncn2)c(OC)c1	n	n	1.12µM	n	n	n	n	Sfp PPTase gel=n
CCN(CC)c1ccc(/C=N/NC(=O)C(O)(c2ccccc2)c2ccccc2)o1	3.98µM	x	7.08µM	n	5.62µM	x	11.8µM
Cc1ccc(-n2cc(CN3CCNC(=O)CC3)c(-c3cccc(C)c3)n2)cc1	n	n	n	n	n	x	x
CC/C(=C(\c1ccccc1)c1ccc(OCCN(C)C)cc1)c1ccccc1	31.6µM!	n	50.1µM!	n	10µM!	n	46.9µM	Sfp PPTase gel=n
O=C(Nc1ccc(F)cc1)C1=CC(=O)N2CCN=C2S1	u	x	0.562µM	n	u	x	11.8µM
COc1ccc(CCC(=O)O)cc1	x	x	x	x	x	n	x
c1cc(OCC2CO2)cc(OCC2CO2)c1 (stereo not drawn)	n	x	x	x	n	x	x
CCCCSc1nc(SCC(=O)NCc2ccco2)c2c3c(sc2n1)COC(C)(CC)C3 (stereo not drawn)	n	x	n	n	n	n	x

Bioassay records: PubChem, National Center for Advancing Translational Sciences (NCATS)
